In PubChem BioAssay:
Activity calls are given as the source filed them.

How the values were obtained:
[1] = tested on: Plasmodium falciparum Sir2 (PF13_0152, Sir2A); experiment: pfSir2 binders on small-molecule microarrays, primary screen, biochemical, small-molecule microarray, 635 nm fluorescence (AID 1098); settings: small-molecule microarray binding, fluorescence 635 nm; higher = more signal;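 note: score merges spot fluorescence intensity with its signal-to-noise ratio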
[2] = small-molecule microarray binders of probe aDKK1, primary screen, biochemical, biotinylated probe, 635/667 nm fluorescence (AID 1099); settings: higher = more signal;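 note: score merges 667nm spot fluorescence with signal to noise across triplicate slides; reference of the scale not given here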
[3] = small-molecule microarray binders of probe aCHRDL2, primary screen, biochemical, biotinylated probe, 635/667 nm fluorescence (AID 1100); settings: higher = more signal
[4] = splicing luciferase reporter signal modulators, primary screen, spliceosome inhibition project, cell-based, HEK293, splice +/- reporter (AID 1101); settings: luminescence, 24 h, higher = more signal, called active from +8 up or from −8 down;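 note: HEK293 cells carrying a splicing-competent luciferase reporter gene; test concentration not given here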
[5] = target: Fibroblast growth factor 10 (Homo sapiens) (UniProt O15520); experiment: FGF10 binders on small-molecule microarrays, primary screen, biochemical, small-molecule microarray, 635 nm fluorescence (AID 1102); settings: FGF10 binding, fluorescence 635 nm, higher = more signal
[6] = tested on: glycogen synthase kinase-3 (GSK3A per assay name; protocol says GSK3B); experiment: GSK3 binders on small-molecule microarrays, primary screen, biochemical, small-molecule microarray, 635 nm fluorescence, GSK3A (AID 1103); settings: small-molecule microarray binding, fluorescence 635 nm; higher = more signal; note: the record names both GSK3A and GSK3B
[7] = target: Epidermal growth factor receptor (Homo sapiens) (UniProt P00533); experiment: EGFR binders on small-molecule microarrays, primary screen, biochemical, small-molecule microarray, 635 nm fluorescence (AID 1104); settings: EGFR binding, higher = more signal;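 note: score merges 667 nm emission intensity with spot signal to noise over triplicate slides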
[8] = target: Follistatin-related protein 3 (Homo sapiens) (UniProt O95633); experiment: FSTL3 binders on small-molecule microarrays, primary screen, biochemical, small-molecule microarray, 635 nm fluorescence (AID 1105); settings: FSTL3 binding, higher = more signal;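 note: score merges emission near 667 nm and signal to noise per printed spot across three slides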
[9] = target: Dickkopf-related protein 1 (Homo sapiens) (UniProt O94907); experiment: DKK1 binders on small-molecule microarrays, primary screen, biochemical, small-molecule microarray, 635 nm fluorescence scan (AID 1106); settings: DKK1 binding, higher = more signal;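 note: score merges emission near 667 nm with signal to noise over three replicate slides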
[10] = tested on: Inhibin beta A chain (activin A); experiment: INHBA (activin A) binders on microarrays, primary screen, biochemical, small-molecule microarray, 635 nm fluorescence scan (AID 1107); settings: small-molecule microarray binding, higher = more signal;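 note: mouse activin A protein probed at 4.33 µg/mL on printed slides; score merges bound-protein fluorescence near 667 nm with spot signal-to-noise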

Chain of Dickkopf-related protein 1 (Homo sapiens) (O94907 whole entry, looked up): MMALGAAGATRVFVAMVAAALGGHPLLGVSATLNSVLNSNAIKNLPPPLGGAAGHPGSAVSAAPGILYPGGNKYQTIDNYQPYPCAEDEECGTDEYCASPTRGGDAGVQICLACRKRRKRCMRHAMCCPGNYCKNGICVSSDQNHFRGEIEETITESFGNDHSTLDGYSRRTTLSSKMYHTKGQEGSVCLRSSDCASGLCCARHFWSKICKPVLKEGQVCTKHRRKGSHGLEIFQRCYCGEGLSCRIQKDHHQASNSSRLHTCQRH
Chain of Follistatin-related protein 3 (Homo sapiens) (O95633 whole entry, looked up): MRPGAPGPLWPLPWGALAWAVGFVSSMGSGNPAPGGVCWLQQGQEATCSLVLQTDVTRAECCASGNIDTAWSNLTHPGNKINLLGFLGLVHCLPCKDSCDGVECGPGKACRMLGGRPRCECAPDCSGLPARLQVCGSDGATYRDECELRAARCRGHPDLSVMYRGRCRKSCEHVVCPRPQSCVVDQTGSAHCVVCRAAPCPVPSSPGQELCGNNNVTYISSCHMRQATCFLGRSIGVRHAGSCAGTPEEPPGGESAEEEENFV
Chain of Fibroblast growth factor 10 (Homo sapiens) (O15520 whole entry, looked up): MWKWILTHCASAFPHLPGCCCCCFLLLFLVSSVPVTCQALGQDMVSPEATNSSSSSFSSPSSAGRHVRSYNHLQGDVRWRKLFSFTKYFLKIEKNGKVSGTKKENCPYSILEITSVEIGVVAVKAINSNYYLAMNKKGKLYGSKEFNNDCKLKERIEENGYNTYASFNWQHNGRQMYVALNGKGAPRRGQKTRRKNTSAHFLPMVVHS
Chain of Epidermal growth factor receptor (Homo sapiens) (P00533 whole entry, looked up): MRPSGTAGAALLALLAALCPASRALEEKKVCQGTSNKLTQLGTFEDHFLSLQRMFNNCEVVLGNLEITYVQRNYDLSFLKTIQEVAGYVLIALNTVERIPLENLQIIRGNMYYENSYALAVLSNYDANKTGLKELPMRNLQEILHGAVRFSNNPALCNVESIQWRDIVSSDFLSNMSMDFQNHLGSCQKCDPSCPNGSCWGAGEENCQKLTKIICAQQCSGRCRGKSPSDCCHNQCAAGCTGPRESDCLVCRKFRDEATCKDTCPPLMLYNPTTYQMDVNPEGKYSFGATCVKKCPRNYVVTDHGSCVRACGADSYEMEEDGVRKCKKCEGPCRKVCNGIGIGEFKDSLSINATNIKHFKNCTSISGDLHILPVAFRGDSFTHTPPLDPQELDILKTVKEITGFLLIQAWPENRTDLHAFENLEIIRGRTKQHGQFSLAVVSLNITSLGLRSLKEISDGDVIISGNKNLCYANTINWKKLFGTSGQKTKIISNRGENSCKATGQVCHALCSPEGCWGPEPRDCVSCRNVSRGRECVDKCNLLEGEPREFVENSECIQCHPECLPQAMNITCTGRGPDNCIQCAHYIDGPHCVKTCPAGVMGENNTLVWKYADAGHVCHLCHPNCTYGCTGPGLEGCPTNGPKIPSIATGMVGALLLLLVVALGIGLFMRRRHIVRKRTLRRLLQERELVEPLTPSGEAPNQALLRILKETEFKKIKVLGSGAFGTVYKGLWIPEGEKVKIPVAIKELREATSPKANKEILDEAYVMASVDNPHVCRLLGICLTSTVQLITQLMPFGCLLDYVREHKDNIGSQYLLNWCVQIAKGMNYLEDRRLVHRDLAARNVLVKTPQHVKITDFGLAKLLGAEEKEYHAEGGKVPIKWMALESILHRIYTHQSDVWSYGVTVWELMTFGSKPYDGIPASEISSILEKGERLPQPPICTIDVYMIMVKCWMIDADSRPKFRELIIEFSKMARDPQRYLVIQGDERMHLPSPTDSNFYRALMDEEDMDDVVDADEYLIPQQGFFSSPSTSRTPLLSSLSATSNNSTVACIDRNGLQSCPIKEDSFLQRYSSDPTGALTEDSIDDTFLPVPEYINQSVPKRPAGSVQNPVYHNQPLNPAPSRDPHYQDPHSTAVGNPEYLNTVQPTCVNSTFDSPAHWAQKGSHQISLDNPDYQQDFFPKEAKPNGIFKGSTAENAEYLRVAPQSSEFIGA

SMILES	composite z-score [1]	composite z-score [2]	composite z-score [3]	z-score [4]	composite z-score [5]	composite z-score [6]	composite z-score [7]	composite z-score [8]	composite z-score [9]	composite z-score [10]
Cc1ccc(S[C@]2(C(=O)NC(C)C)CC(=O)N(Cc3ccccc3)[C@@H]2c2ccc(CO)cc2I)cc1	0.984	0.498	1.27	-0.328 (inactive)	-0.284	-0.683	-1.27	-0.911	-2.57	1.01
COc1ccc(NN2C(C(O)c3ccc(F)cc3)C=CC3C(=O)N(C4CCCCC4)C(=O)C32)cc1 (stereo not given)	0.565	0.959	0.763	-0.794 (inactive)	0.995	0.928	0.801	1.01	0.129	1.24
COC(=O)[C@@]1(Cc2ccc(F)cc2)[C@H]2c3cc(C(=O)N(C)C)n(Cc4cccc5ccccc45)c3C[C@H]2CN1C(=O)c1ccccc1	0.796	0.926	1.04	0.551 (inactive)	1.13	0.111	-0.953	-0.242	-1.02	0.644
COc1ccc(-c2cc3c(c(CCc4ccccc4)n2)[Si](C(C)C)(C(C)C)O[C@H]3c2ccccc2)cn1	-0.576	0.0477	-0.12	-0.879 (inactive)	0.332	-0.237	-0.0109	0.362	-0.0079	0.343
COC(=O)C(CC#Cc1ccc2c(c1)[C@]1(C(=O)N2)[C@H](C(N)=O)[C@H]2C(=O)O[C@H](c3ccccc3)[C@H](c3ccccc3)N2[C@@H]1c1ccccc1OCCO)C(=O)OC	1.39	-0.109	0.567	1.09 (inactive)	0.785	1.15	-0.0452	0.385	-0.151	-0.278
COCCOC(=O)N1C(=O)[C@@]2(c3cc(C#CCCO)ccc31)[C@H](C(=O)N1CCN(c3ncccn3)CC1)[C@H]1C(=O)O[C@H](c3ccccc3)[C@H](c3ccccc3)N1[C@@H]2c1ccc(OCCO)cc1	1.24	-0.019	0.349	-1.1 (inactive)	1.22	0.823	0.592	1.38	0.514	0.356
C=C(C(=O)CC[C@@H](OC(=O)c1cccnc1)c1cccc(OCCO)c1)C(C)C	1.32	0.28	0.0064	3.07 (inactive)	0.959	-0.521	0.111	0.343	0.109	0.867
CC1CC/C=C\[C@H]2OC34C=CCN(C(C)C)C(=O)[C@H]3N(C(C)CO)C(=O)[C@@H]4C2C(=O)O1 (stereo not given in full)	0.048	-0.27	-0.335	-0.789 (inactive)	-0.171	-0.297	-0.467	0.0275	0.165	0.727
CC(C)N1CC=CC23O[C@@H]4/C=C\CCCOC(=O)C4[C@H]2C(=O)N(C(C)CO)[C@@H]3C1=O (stereo not given in full)	0.748	-0.4	0.44	-1.09 (inactive)	-0.663	-1.02	-0.962	-0.849	-1.35	0.493
COc1ccc(NN2C(C(O)c3ccccc3)C=CC3C(=O)N(C4CCCCC4)C(=O)C32)cc1 (stereo not given)	1.25	0.535	0.291	-1.18 (inactive)	1.24	1.28	0.122	1.21	0.453	0.786
O=C1OCC=C[C@H]2OC34C=CCN(Cn5nnc6ccccc65)C(=O)[C@H]3N(CCO)C(=O)[C@@H]4[C@@H]12 (stereo not given in full)	0.101	-0.0279	0.329	1.15 (inactive)	-1.33	-1.02	-1.09	-1.35	-1.71	-0.0812
COCCOC(=O)N1C(=O)[C@@]2(c3cc(C#CC4=CCCCC4)ccc31)[C@H](C(=O)N1CCCCCCC1)[C@H]1C(=O)O[C@H](c3ccccc3)[C@H](c3ccccc3)N1[C@@H]2c1ccccc1OCCO	1.33	0.854	1.14	-1.09 (inactive)	0.536	1.3	0.846	1.44	0.865	1.75
C=CCNC(=O)[C@@H]1[C@H]2C(=O)O[C@H](c3ccccc3)[C@H](c3ccccc3)N2[C@H](c2ccc(O)cc2)[C@@]12C(=O)N(C(=O)OCCOC)c1ccc(C#CCC(C(=O)OC)C(=O)OC)cc12	0.533	-0.0333	0.0912	0.942 (inactive)	1.17	0.611	0.408	1	0.493	0.273
C=CCNC(=O)[C@@H]1[C@H]2C(=O)O[C@H](c3ccccc3)[C@H](c3ccccc3)N2[C@H](c2ccc(OCCO)cc2)[C@@]12C(=O)N(C(=O)OCCOC)c1ccccc12	1.2	-0.144	0.496	0.263 (inactive)	1.28	1.08	0.459	1.03	0.0392	0.745
C=CCNC(=O)[C@H]1[C@@H]2C(=O)O[C@@H](c3ccccc3)[C@@H](c3ccccc3)N2[C@@H](c2ccc(O)cc2)[C@]12C(=O)Nc1ccccc12	0.524	0.46	0.501	-0.592 (inactive)	0.28	-0.471	-0.705	-0.693	-0.101	0.169
COc1cccc(C)c1NC(=O)O[C@H]1[C@H](OC(=O)Nc2ccc3c(c2)OCO3)[C@H](OC(=O)Nc2ccc3c(c2)OCO3)[C@@H](OC)O[C@@H]1CO	1.28	-0.0573	0.306	-0.316 (inactive)	1.39	1.34	0.169	1.01	0.487	0.69
C=C(COC)/C(=C/C[C@@H](OC(C)=O)c1cccc(OCCO)c1)c1cnc2ccccc2c1	-0.219	0.15	0.322	-0.302 (inactive)	1.56	0.917	1.26	1.55	1.02	1.93

SMILES	composite z-score [1]	composite z-score [2]	composite z-score [3]	z-score [4]	composite z-score [5]	composite z-score [6]	composite z-score [7]	composite z-score [8]	composite z-score [9]	composite z-score [10]
C=CCOC(=O)[C@H]1[C@@H]2C(=O)O[C@@H](c3ccccc3)[C@@H](c3ccccc3)N2[C@@H](c2ccc(OCCOC(=O)[C@H]3C[C@H]4C(=O)NCC(=O)N4[C@H]3c3cccc(OCCO)c3)cc2)[C@]12C(=O)Nc1ccc(I)cc12	1.1	-0.109	0.0341	0.341 (inactive)	1.37	1.3	0.504	1.37	0.614	0.622
O=C1O[C@@H](c2ccccc2)[C@@H](c2ccccc2)N2[C@@H](c3ccccc3OCCO)[C@]3(C(=O)Nc4ccc(C#CC5(O)CCCCCC5)cc43)[C@@H](C(=O)N3CCCCCCC3)[C@H]12	2.16	3.21	1.84	-1.3 (inactive)	1.66	1.45	2.09	1.77	2.68	1.91
O=C1NC(=O)C2C1C=CC(C(O)C1CCCCC1)N2Nc1ccccn1 (stereo not given)	0.488	0.174	0.279	1.31 (inactive)	0.355	-0.133	0.391	0.402	0.254	1.26
C=C(COC)C(=O)CC[C@H](OC(C)=O)c1ccccc1OCCO	0.858	-0.348	0.151	-0.0648 (inactive)	1.5	-0.41	-0.567	-0.262	0.0024	1.13
C=C(COC)C(=O)CC[C@H](OC(C)=O)c1ccc(CO)o1	1.44	-0.362	-0.566	-1.35 (inactive)	0.757	-0.646	-0.0826	0.47	0.488	1.03
O=C(NCC(F)(F)F)[C@@H]1c2ccccc2C(=O)N(Cc2cc(C(F)(F)F)cc(C(F)(F)F)c2)[C@H]1c1ccc(CO)cc1	1.78	-0.207	0.272	0.245 (inactive)	0.728	-0.137	-0.284	-0.145	0.382	0.0807
COCCCNC(=O)[C@]1(Cc2ccccc2N=[N+]=[N-])N=C(c2ccc(OCCCO)cc2)O[C@@H]1c1ccccc1	1.5	1.23	1.28	1.08 (inactive)	0.612	1.25	-0.137	0.597	-0.425	0.97
CC1C2C(CCCO)=CC(C3C(=O)N(C)C(=O)C23)N1Cc1cccc(OC(F)(F)F)c1 (stereo not given)	1.47	0.784	0.44	-1.06 (inactive)	0.684	1.3	0.0422	0.231	-0.124	0.527
C=C(C(=O)CC[C@@H](OC(=O)c1ccccc1-c1ccccc1C(=O)O)c1ccc(CO)o1)C(C)C	1.07	-0.258	-0.532	0.88 (inactive)	1.51	0.913	-0.132	0.648	1.12	0.927
COc1c(C)cc(-c2nc(-c3ccccc3)c3c(c2C)CO[Si]3(C(C)C)C(C)C)cc1C	-0.186	-0.141	0.0757	-0.394 (inactive)	0.295	0.324	0.387	0.338	0.305	0.698
C=CC[C@H](OC(=O)Nc1ccc(SC)cc1)c1ccc(O)c(F)c1	0.983	-0.172	0.277	-0.354 (inactive)	-0.918	-0.786	-0.392	-0.88	-1.17	0.536
CCCC[C@@H](O)C1=C(C)Cn2c(=O)n(-c3ccccc3)c(=O)n2[C@H]1CO	-0.0833	-0.526	-0.487	-1 (inactive)	0.132	-0.349	0.0431	-0.265	0.0869	0.146
CCCCCN1CC=CC23O[C@@H]4/C=C\CCCOC(=O)C4[C@H]2C(=O)N(CCO)[C@@H]3C1=O (stereo not given in full)	1.14	-0.132	0.107	-1.83 (inactive)	-0.412	0.45	-0.356	-0.338	-0.0986	1.14
CN1C(=O)C2C=CC(C(O)COCc3ccccc3)N(Nc3ccc([N+](=O)[O-])cc3[N+](=O)[O-])C2C1=O (stereo not given)	0.111	0.753	0.888	0.806 (inactive)	-0.0198	-0.443	-1.04	-0.381	-0.82	1.13
CC(C)Cc1ccc(CN2CC[C@@H](NC(=O)c3ccccc3)C2)cc1	0.934	-0.357	0.0383	1.03 (inactive)	-0.75	-1.11	-0.381	-0.647	-0.0332	0.631
COCCOC(=O)N1C(=O)[C@@]2(c3cc(C#CCCO)ccc31)[C@H](c1ccc(O)cc1)N1[C@H](c3ccccc3)[C@H](c3ccccc3)OC(=O)[C@H]1[C@@H]2C(=O)NC[C@H](O)c1ccccc1	1.16	-0.0668	-0.0755	0.49 (inactive)	0.758	0.733	0.0103	0.491	0.143	0.48
